In PubChem BioAssay (NCI):
The panel holds about 79,000 compounds, 15% with a hit somewhere; the sample as a whole holds those more often. Cut-off read from the data, not from the text of the source: active = growth inhibition above about 70%; inactive = the rest.

Key:
[1] = NCI Yeast Anticancer Drug Screen. Data for the rad50 strain (AID 155);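 note: 0% = growth of vehicle-only cultures of the same strain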; details: S. cerevisiae rad50 strain growth inhibition; at 50.0 µM; hits give high values
How it was run: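 Cells are treated with compound, grown, and their growth is then scored against vehicle-only cultures of the same repair-deficient yeast strain.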

[2] = NCI Yeast Anticancer Drug Screen. Data for the mec2-1 strain (AID 157); details: S. cerevisiae mec2-1 strain, at 50.0 µM, hits give high values
How it was run: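 Mutant yeast (mec2-1) grown with compound; growth inhibition relative to vehicle control reported.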

[3] = NCI Yeast Anticancer Drug Screen. Data for the sgs1 mgt1 strain (AID 161);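 note: 0% = growth of cultures given vehicle only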; details: S. cerevisiae sgs1 mgt1 strain, at 50.0 µM, hits give high values
How it was run: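 Growth of a repair-deficient yeast mutant was monitored after compound treatment and expressed as inhibition relative to vehicle-treated cultures.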

[4] = NCI Yeast Anticancer Drug Screen. Data for the cln2 rad14 strain (AID 165);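 note: 0% = growth equal to vehicle treated cultures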; details: S. cerevisiae cln2 rad14 strain, at 50.0 µM, hits give high values
How it was run: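 Readout is yeast growth inhibition versus vehicle-treated controls, using a strain with cln2 and rad14 alterations exposed to compound.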

[5] = NCI Yeast Anticancer Drug Screen. Data for the bub3 strain (AID 167); details: S. cerevisiae bub3 mutant strain, at 50.0 µM, hits give high values
How it was run: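 Part of a panel of yeast mutants defective in DNA damage repair or cell cycle regulation. Each strain is grown with compound, and inhibition is calculated relative to solvent-treated cultures.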

[6] = NCI Yeast Anticancer Drug Screen. Data for the mlh1 rad18 strain (AID 175); details: S. cerevisiae mlh1 rad18 strain growth inhibition; at 50.0 µM; hits give high values
How it was run: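 Genetically defined yeast (DNA repair-deficient) exposed to compounds; growth inhibition determined relative to vehicle.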

Measured: growth inhibition

COC1(OC)OC(c2ccc([N+](=O)[O-])cc2)=C(c2ccc([N+](=O)[O-])cc2)OC1(OC)OC
inactive: [1] 56% | [2] 49.9% | [3] 38.5% | [4] 57.4% | [5] 49% | [6] 37.9%

CCOC(=O)C(C)(/C=N/NS(=O)(=O)c1ccc(C)cc1)c1ccccc1 (stereo not drawn)
inactive: [1] 5.2% | [2] 10.7% | [3] 9.15% | [4] 5.7% | [5] 15.9% | [6] 14.3%

COc1nc(NC2OCC(O)C(O)C2O)c(Br)c(=O)n1C (stereo not drawn)
inactive: [1] 4.9% | [2] -10.4% | [3] 14.2% | [4] 11.8% | [5] 17.5% | [6] 13%

COc1cnc2cc(C(=O)O)c3ccccc3c2c1
inactive: [1] 40.5% | [2] 9.7% | [3] 13.2% | [4] 23.1% | [5] -1.15% | [6] 29.1%

Cc1cc(C)n(/N=C/c2ccccc2)c(=O)c1C#N
inactive: [1] 7.3% | [2] -10.3% | [3] 0.55% | [4] -0.55% | [5] 35.6% | [6] -0.05%

C=C(C)C12CC3CC/C(=N/O)C(C1)C3(N1CCOCC1)C/C2=N/O (stereo not drawn)
inactive: [1] -21.6% | [2] -18.9% | [3] -16.2% | [4] -12.3% | [5] -7.15% | [6] -25.9%

CCCCSC(CC(O)C(O)COC(=O)c1ccc([N+](=O)[O-])cc1)SCCCC (stereo not drawn)
inactive: [1] -12.1% | [2] 1.95% | [3] 2.7% | [4] 13% | [5] -4.85% | [6] -5.85%

C=C1c2[nH]c3ccccc3c2CC(C(=O)O)N1C(O)c1ccc(S(=O)(=O)O)cc1 (stereo not drawn)
inactive: [1] 11.5% | [2] -7.95% | [3] -3.5% | [4] -45.6% | [5] -8.05% | [6] 3.75%

NCC(=O)c1c[nH]c(=O)[nH]c1=O
inactive: [1] -8.85% | [2] -5.05% | [3] -12.2% | [4] -42.5% | [5] -10.3% | [6] 4.4%

Cc1cc(C)c(-c2no/c(=N\S(=O)(=O)c3ccc(Cl)cc3)o2)c(C)c1
inactive: [1] -10% | [2] -4.1% | [3] 0.75% | [4] 26% | [5] -13.1% | [6] 3.85%

CC(=O)Nc1nc(Cl)c2cc[nH]c2n1
inactive: [1] -1.05% | [2] 2.5% | [3] -5.5% | [4] -10.3% | [5] -11.9% | [6] -11.6%

C/[N+]([O-])=C/c1ncc([N+](=O)[O-])n1CCO
inactive: [1] 4.05% | [2] 5.9% | [3] 7.95% | [4] 25.1% | [5] -3.5% | [6] 25.6%

CC(=O)c1c(C)[nH]c(-c2ccccc2)c1NS(=O)(=O)c1ccc(N)cc1
inactive: [1] -0.2% | [2] -3.45% | [3] 25.4% | [4] -13% | [5] 4% | [6] 8.95%

CC(=O)OCc1cn(S(=O)(=O)c2ccc(C)cc2)cn1
inactive: [1] 17.9% | [2] -2.45% | [3] 19.1% | [4] -2.65% | [5] 11.6% | [6] -51.9%

CCOC(=O)Cc1nc(Cl)c2c(C)c(C)sc2n1
inactive: [1] 29.8% | [2] 5.6% | [3] 6.9% | [4] 20.2% | [5] 24.9% | [6] 40.5%

Cc1cc(CSCCc2nc3ccccc3[nH]2)c(O)c(CSCCc2nc3ccccc3[nH]2)c1
inactive: [1] 15.1% | [2] 3.8% | [3] 5.55% | [4] -42% | [5] -6.65% | [6] 14.4%

Nc1nc(SCC(=O)c2ccc(Br)cc2)c2[nH]cnc2n1
inactive: [1] 23.2% | [2] 3.35% | [3] -10.9% | [4] 10.1% | [5] 23.1% | [6] 26.9%

CCS(=O)(=O)CCNC(=O)NS(=O)(=O)c1ccc(C)cc1
inactive: [1] -2.2% | [2] -7.85% | [3] -11.8% | [4] -1.2% | [5] 7.7% | [6] 0.9%

CC(=O)NC(Cc1ccc(C)cc1)C(=O)O (stereo not drawn)
inactive: [1] 3.35% | [2] -3.75% | [3] 20.1% | [4] -3.5% | [5] -3.05% | [6] 1.7%

CC1(C)CC[C@]2(C(=O)O)CC[C@]3(C)C(=CC[C@@H]4[C@@]5(C)CC[C@@H]6OC(C)(C)OC[C@@]6(C)[C@@H]5CC[C@]43C)[C@H]2C1
inactive: [1] 3.7% | [2] 10.8% | [3] -19.9% | [4] -5.1% | [5] -8.65% | [6] -62.6%

COC1=C(NCCc2ccccc2)C(=O)C(OC)=C(NCCc2ccccc2)C1=O
inactive: [1] -43.2% | [2] -4.7% | [3] 18.9% | [4] -22.3% | [5] 1.5% | [6] -11.6%

Cc1ccccc1NC(=O)CC(=O)n1nc(-c2ccccc2)c(N=Nc2ccc([N+](=O)[O-])cc2)c1-c1ccccc1
inactive: [1] 46.4% | [2] 10.4% | [3] 56% | [4] 30.9% | [5] 52.8% | [6] 42.9%

C[Si](C)(/C(=C/COCc1ccccc1)CCOC1CCCCO1)c1ccccc1 (stereo not drawn)
inactive: [1] -5.4% | [2] -6.95% | [3] -17.1% | [4] -10.9% | [5] 0.6% | [6] -27.4%

COc1ccc(C2=C(OC(=O)N(C)C)c3cccn3-c3cc(Cl)ccc3S2)cc1
inactive: [1] -7.3% | [2] 2% | [3] 1.7% | [4] -1.85% | [5] -0.1% | [6] -5.95%

O=C(O)CCC(NC(=O)/C(=C/c1ccccc1)NC(=O)c1ccccc1)C(=O)O (stereo not drawn)
inactive: [1] 4.8% | [2] 6.55% | [3] 31% | [4] 8.75% | [5] 18.2% | [6] -10.4%

N#CCc1c(-c2ccccn2)[nH]c2ccccc12
inactive: [1] 9.25% | [2] 1.35% | [3] -3% | [4] 18.8% | [5] -11.2% | [6] 12%

N[C@@H](Cc1ccccc1)C(=O)NCCNC(=O)[C@@H](N)Cc1ccccc1
inactive: [1] -13.1% | [2] -3.25% | [3] -8.85% | [4] 17.2% | [5] -0.7% | [6] 3.45%

Nc1cc(OCc2ccccc2)ncn1
inactive: [1] 10.6% | [2] 11% | [3] 3.75% | [4] -11.6% | [5] -1.05% | [6] 20.9%

C/C(O)=C(\N=Nc1ccccc1)C(N)=O
inactive: [1] -9.45% | [2] 7.95% | [3] 5.9% | [4] -28.9% | [5] -0.8% | [6] -3.45%

CC(O)C(C)(C)O (stereo not drawn)
inactive: [1] 12.3% | [2] -8.85% | [3] 15.6% | [4] -13.4% | [5] 16.1% | [6] 4.15%

NC(CCCC(N)P(=O)(O)c1ccccc1)P(=O)(O)c1ccccc1 (stereo not drawn)
inactive: [1] -37.9% | [2] -40.5% | [3] -63.5% | [4] -9.65% | [5] -45.5% | [6] -46.6%

CC(Oc1ccccc1)C(=O)NNC(=O)OC(C)(C)C (stereo not drawn)
inactive: [1] -0.3% | [2] -21.9% | [3] -10.7% | [4] -0.75% | [5] -18.6% | [6] 3.9%

c1ccc2cc(CCc3cc4ccccc4cn3)ncc2c1
inactive: [1] 10.2% | [2] 11.4% | [3] 7% | [4] -16.1% | [5] 24.4% | [6] 25.6%

CC(c1ccc(N)cc1)n1cnc2c(Cl)ncnc21 (stereo not drawn)
inactive: [1] -3.75% | [2] 18.2% | [3] 4.1% | [4] -5.5% | [5] 8.85% | [6] 7.85%

COc1ccc2c(c1)C1(C)CCCC(C)(CO)C1CC2 (stereo not drawn)
inactive: [1] 37% | [2] -0.3% | [3] 20.2% | [4] 3.95% | [5] 1.4% | [6] -10.8%

O=C1OC2=C(CCCC2)C(N2CCCCC2)C12SCCCS2 (stereo not drawn)
inactive: [1] 3.65% | [2] 14.4% | [3] -6.75% | [4] 11.4% | [5] 5% | [6] 2.55%

CC(=O)OC1CC2CC3C(C)CCC3(C2(C)C)C1(C)O (stereo not drawn)
inactive: [1] -12.9% | [2] -0.25% | [3] -0.7% | [4] 0.7% | [5] 11.4% | [6] -11.5%

Cc1cc(Cl)nc2ccc(Cc3ccc(Cl)cc3)cc12
inactive: [1] 16.7% | [2] -2.65% | [3] -5.2% | [4] 11.9% | [5] 11.1% | [6] -10.1%
